# Records with an inconclusive call do not appear. Active and inactive are the calls of the source. Rule for the calls, unless noted: active = hit-call score of the fitted dose curve at least 0.9, where 1 is the maximum; inactive = score below 0.9.
# Experiments:
# TTR (gene 7276) = experiment: CCTE_GLTED_hTTR_0.125uM: CCTE's human Transthyretin (hTTR) Inhibition Assay, with 0.125uM TTR, Great Lakes Toxicology and Ecology Division (GLTED) Lab (AID 2284431);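 note: hits lower the fluorescence signal relative to DMSO baseline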
# Outline: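 Activity is defined as decreased ANSA fluorescence (ex 380, em 475) from human transthyretin, 0.125uM, following 2-hour chemical exposure in a cell-free setup, with DMSO as baseline.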
# [1] = CCTE_Padilla_ZF_Score.General: CCTE's 144 Hour Post-fertilization zebrafish Assay Score for General Malformation, Padilla Lab (AID 2284411)
# Outline: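 Malformation, death and hatching were scored at 6 dpf by two blinded observers under a stereo microscope. Embryos were dosed singly from 6-8 hpf in sealed plates of 10% Hanks' at 26C and rinsed on 5 dpf; DMSO baseline.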
# [2] = CCTE_Padilla_ZF_Score.Living: CCTE's 144 Hour Post-fertilization zebrafish Assay Score for Viability, Padilla Lab (AID 2284410);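 note: larval death at 6 dpf judged by absent heartbeat or coagulation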
# Outline: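 Mortality at 6 dpf, judged as absent heartbeat or coagulation by two blinded observers, after sealed static exposure beginning at 6–8 hpf at 26C. Larvae were rinsed free of chemical at 5 dpf, and activity was fitted relative to DMSO.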
# [3] = CCTE_Padilla_ZF_Score.Tail: CCTE's 144 Hour Post-fertilization zebrafish Assay Score for Tail Malformation, Padilla Lab (AID 2284414)
# Outline: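 Tail malformations were scored at 6 dpf by two blinded assessors under a stereo microscope. Chorionated embryos had been exposed from 6-8 hpf in sealed wells of 10% Hanks' at 26 C, then rinsed free of chemical at 5 dpf.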
# [4] = CCTE_Padilla_ZF_Score.Blood_pooling: CCTE's 144 Hour Post-fertilization zebrafish Assay Score for Blood Pooling, Padilla Lab (AID 2284415)
# Outline: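 Blood pooling was scored at 6 dpf under a stereo microscope by two blinded assessors, fitted upward against DMSO. Single embryos were dosed at 6–8 hpf in 10% Hanks', kept sealed at 26C (14:10 h cycle) and rinsed at 5 dpf.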
# [5] = CCTE_Padilla_ZF_Score.Any: CCTE's 144 Hour Post-fertilization zebrafish Assay Score for Any Mortality or Malformation, Padilla Lab (AID 2284416)
# Outline: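 Wild-type zebrafish embryos with chorions, one per well in 10% Hanks' from 6–8 hpf, dosed in sealed plates at 26 C, 14:10 h light:dark; rinsed at 5 dpf; blinded scoring at 6 dpf for death or malformation, versus DMSO.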
# [6] = test system: SRY-box transcription factor 17 (SOX17) Protein Expression, Deisenroth Lab, SOX17 (gene 64321); experiment: CCTE_Deisenroth_DEVTOX-GLR_Endo_SOX17: CCTE's DevTox GLR-Endo Assay Evaluation of SRY-box transcription factor 17 (SOX17) Protein Expression, Deisenroth Lab (AID 2284413)
# Outline: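 RUES2-GLR human pluripotent cells were seeded 24 h, then differentiated toward endoderm for 48 h with two chemical exposures 24 h apart (10-point series, 1 nM - 200 uM). Nuclei-stained fixed cells were imaged; endpoint is percent change in SOX17+ cells versus 0.2% DMSO.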
# [7] = test system: Brachyury (BRA) Protein Expression, TBXT (gene 6862); experiment: CCTE_Deisenroth_DEVTOX-GLR_Endo_BRA: CCTE's DevTox GLR-Endo Assay Evaluation of Brachyury (BRA) Protein Expression, Deisenroth Lab (AID 2284417)
# Outline: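 RUES2-GLR pluripotent cells differentiated 48 h with two chemical exposures 24 h apart, 10-point range 1 nM - 200 uM. Percentage of BRA+ cells per total count by high-content imaging, minus 0.2% DMSO control.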
# [8] = CCTE_Deisenroth_DEVTOX-GLR_Endo_CellCount: Viability Assessment in CCTE's DevTox GLR-Endo Assay, Deisenroth Lab (AID 2284420)
# Outline: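 Measured 48 h after dosing: fluorescent nuclei counted by imaging in human RUES2-GLR cells under defined differentiation media, tested at 1 nM - 200 uM. Values are percent cell-count change relative to 0.2% DMSO.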
# [9] = test system: SRY-box transcription factor 17 (SOX17) Protein Expression, Deisenroth Lab, SOX17 (gene 64321); experiment: CCTE_Deisenroth_DEVTOX-GLR_Pluri_SOX17: CCTE's DevTox GLR-Pluri Assay Evaluation of SRY-box transcription factor 17 (SOX17) Protein Expression, Deisenroth Lab (AID 2284427; active = hit-call score of the fitted dose curve at least 0.9, where 1 is the maximum)
# Outline: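 Using an inducible fluorescent SOX17 reporter in human pluripotent RUES2-GLR cells, compounds (1 nM - 200 uM) were given twice over 48 h differentiation. Percent SOX17+ cells minus DMSO control came from high-content image analysis.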
# [10] = test system: SRY-box transcription factor 2 (SOX2) Protein Expression, Deisenroth Lab, SOX2 (gene 6657); experiment: CCTE_Deisenroth_DEVTOX-GLR_Pluri_SOX2: CCTE's DevTox GLR-Pluri Assay Evaluation of SRY-box transcription factor 2 (SOX2) Protein Expression, Deisenroth Lab (AID 2284428)
# Outline: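 Percent SOX2+ RUES2-GLR cells, determined by fluorescence microscopy after 48 h and two 24-h-interval chemical exposures spanning 1 nM–200 uM, served as the endpoint. Values are expressed relative to 0.2% DMSO; total cell counts assessed viability.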
# [11] = test system: Brachyury (BRA) Protein Expression, Deisenroth Lab, TBXT (gene 6862); experiment: CCTE_Deisenroth_DEVTOX-GLR_Pluri_BRA: CCTE's DevTox GLR-Pluri Assay Evaluation of Brachyury (BRA) Protein Expression, Deisenroth Lab (AID 2284429; active = hit-call score of the fitted dose curve at least 0.9, where 1 is the maximum)
# Outline: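 Percent BRA+ cells (BRA+ count over total cells) by high-content imaging of fixed RUES2-GLR cultures, corrected by 0.2% DMSO control. Cells received two doses over 48-hour differentiation, 1 nM–200 uM, n=4 experiments.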
# [12] = CCTE_Deisenroth_DEVTOX-GLR_Pluri_CellCount: Viability Assessment in CCTE's DevTox GLR-Pluri Assay Evaluation of Total Cell Counts, Deisenroth Lab (AID 2284430)
# Outline: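 Cytotoxicity readout: fluorescent nuclei counts by high-content imaging, expressed as percent change relative to 0.2% DMSO. Human RUES2-GLR pluripotent line differentiated 48 h, dosed twice at 24-h intervals across 1 nM - 200 uM (10 points).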
# [13] = test system: SRY-box transcription factor 2 (SOX2) Protein Expression, Deisenroth Lab, SOX2 (gene 6657); experiment: CCTE_Deisenroth_DEVTOX-GLR_Endo_SOX2: CCTE's DevTox GLR-Endo Assay Evaluation of SRY-box transcription factor 2 (SOX2) Protein Expression, Deisenroth Lab (AID 2284412; active = hit-call score of the fitted dose curve at least 0.9, where 1 is the maximum)
# Outline: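 Endpoint is percent SOX2-positive cells (SOX2+ count/total cells) minus 0.2% DMSO control, from high-content imaging of fixed, nuclear-stained RUES2-GLR cells. Dosing twice at 24 h intervals over 48 h differentiation, 1 nM–200 uM in 10 points.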
structure (smiles),measurement,setting,value
CCCCCCCCOC(=O)c1ccc(O)cc1,AC50,TTR (gene 7276),2.77 µM (active)
CCCCCCCCCCCCS,outcome,[1],inactive
CCOC(=O)C=Cc1ccccc1,outcome,[1],inactive
C=C1CC[C@H]2O[C@]2(C)CC[C@@H]2[C@@H]1CC2(C)C,AC50,[1],65.4 µM (active)
C=C(C)C(=O)OCCC(F)(F)C(F)(F)C(F)(F)C(F)(F)C(F)(F)C(F)(F)C(F)(F)C(F)(F)F,outcome,[2],inactive
same,outcome,[1],inactive
same,outcome,[3],inactive
same,outcome,[4],inactive
same,outcome,[5],inactive
CCCCCCCCCCCCOCCOS(=O)(=O)O,AC50,TTR (gene 7276),6.09 µM (active)
O=C(O)C(F)(F)OC(F)(F)C(F)(F)OC(F)(F)C(F)(F)C(F)(F)C(F)(F)F,AC50,[2],81.2 µM (active)
same,AC50,[1],81.3 µM (active)
same,outcome,[3],inactive
same,outcome,[4],inactive
same,outcome,[5],inactive
CCCCCCOc1ccc(O)cc1,AC50,TTR (gene 7276),3.47 µM (active)
CCCCCCCCCOS(=O)(=O)O,AC50,TTR (gene 7276),8.43 µM (active)
OCC(F)(OC(F)(F)C(F)(OC(F)(F)C(F)(F)C(F)(F)F)C(F)(F)F)C(F)(F)F (stereo not given),AC50,[2],35.4 µM (active)
same,outcome,[1],inactive
same,outcome,[3],inactive
same,outcome,[4],inactive
same,AC50,[5],31.8 µM (active)
O=S(=O)(O)c1cc(S(=O)(=O)O)c2c(N=Nc3ccccc3)c(O)ccc2c1,AC50,TTR (gene 7276),12 µM (active)
O=c1cc(-c2ccc(O)cc2)oc2cc(O)cc(O)c12,AC50,TTR (gene 7276),0.035 µM (active)
O=C(O)c1ccccc1O,outcome,[6],inactive
same,outcome,[7],inactive
same,outcome,[8],inactive
same,outcome,[9],inactive
same,outcome,[10],inactive
same,outcome,[11],inactive
same,outcome,[12],inactive
CCCCCCCCCC(=O)OCC,outcome,[1],inactive
CC(=O)CCC=C(C)CCC=C(C)C,outcome,[1],inactive
CCC(=O)OC/C=C(\C)CCC=C(C)C,AC50,[1],27.3 µM (active)
O=S(=O)(O)C(F)(F)C(F)(F)OC(F)(F)C(F)(F)F,outcome,[2],inactive
same,outcome,[1],inactive
same,outcome,[3],inactive
same,outcome,[4],inactive
same,outcome,[5],inactive
CCCCCCCCOS(=O)(=O)O,AC50,TTR (gene 7276),10.6 µM (active)
C#C[C@]1(O)CC[C@H]2[C@@H]3CCc4cc(O)ccc4[C@H]3CC[C@@]21C,AC50,TTR (gene 7276),2.73 µM (active)
O=C(O)C(F)(F)C(F)(F)C(F)(F)C(F)(F)C(F)(F)C(F)(F)C(F)(F)C(F)F,outcome,[2],inactive
same,outcome,[1],inactive
same,outcome,[3],inactive
same,outcome,[4],inactive
same,AC50,[5],88.5 µM (active)
CC(C)Cc1ccc(C(C)C(=O)O)cc1 (stereo not given),outcome,[13],inactive
same,outcome,[6],inactive
same,outcome,[8],inactive
same,outcome,[9],inactive
same,outcome,[10],inactive
same,outcome,[11],inactive
same,outcome,[12],inactive
CCOC(=O)CCCCCCCCC(=O)OCC,outcome,[1],inactive
CC1=CC(C)C(C=O)C(C)C1 (stereo not given) (tested in a mixture with another compound),outcome,[1],inactive
C=C(F)C(=O)OC(C(F)(F)F)C(F)(F)F,outcome,[2],inactive
same,outcome,[1],inactive
same,outcome,[3],inactive
same,outcome,[4],inactive
same,outcome,[5],inactive
